Results from PubChem BioAssay (NCATS).
Records with an inconclusive call do not appear. The source made the active and inactive calls. Calls come from the whole dose curve; as a rule, active = well fitted curve in the direction sought with a large enough effect; inconclusive = small, poorly fitted or top-dose-only effect, or another doubt; inactive = no such curve, though single readings can be large; an effect the other way counts as inactive or inconclusive.

Key:
[1] = Quantitative High-Throughput drug screen in 47 multiple myeloma cell lines against the NCATS MIPE library collection: AMO1_DSMZ cell viability assay (AID 1918927; note: nearly all actives have a fitted effect of over 30% in size; note: potency is the fitted concentration of half-maximal effect)
How it was run: (§1)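 Viability readout: CellTiter-Glo luminescence following 5 min room-temperature incubation with reagent. Prior exposure: 48 h, 37C, humidified 5% CO2, 500 cells per well.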

[2] = Quantitative High-Throughput drug screen in 47 multiple myeloma cell lines against the NCATS MIPE library collection: ARP1_JJKsccF8 cell viability assay (AID 1918928; note: nearly all actives have a fitted effect of over 40% in size; note: potency is the fitted concentration of half-maximal effect)
How it was run: (§2)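 Here, 48 h treatment with MIPE 4.0 agents at 37 °C preceded an ATP luminescence read. Plating density was 500 cells per well.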

[3] = Quantitative High-Throughput drug screen in 47 multiple myeloma cell lines against the NCATS MIPE library collection: ARD_JJKsccE7 cell viability assay (AID 1918929; note: potency is the fitted concentration of half-maximal effect)
How it was run: as §1

[4] = Quantitative High-Throughput drug screen in 47 multiple myeloma cell lines against the NCATS MIPE library collection: Karpas620_DSMZ cell viability assay (AID 1918959); note: nearly all actives have a fitted effect of over 30% in size; note: potency is the fitted concentration of half-maximal effect
How it was run: (§3)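 Myeloma cell lines, 500 cells per well, exposed to MIPE 4.0 library compounds for 48 h at 37C, 5% CO2. Viability from ATP by CellTiter-Glo luminescence; normalised to DMSO (100%) and media-only (0%) wells.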

[5] = Quantitative High-Throughput drug screen in 47 multiple myeloma cell lines against the NCATS MIPE library collection: KMM1_JCRB cell viability assay (AID 1918960); note: nearly all actives have a fitted effect of over 30% in size; note: potency is the fitted concentration of half-maximal effect;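 for viability (% of DMSO): 100% = DMSO-treated cells and 0% = medium-only wells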
How it was run: as §2

[6] = Quantitative High-Throughput drug screen in 47 multiple myeloma cell lines against the NCATS MIPE library collection: Karpas417_ECACC cell viability assay (AID 1918961); conditions: Karpas417 myeloma viability, CellTiter-Glo ATP luminescence, 48 h; viability (% of DMSO): at 45.8 µM (top of the series); note: potency is the fitted concentration of half-maximal effect
How it was run: as §3

[7] = Quantitative High-Throughput drug screen in 47 multiple myeloma cell lines against the NCATS MIPE library collection: JIM1_ECACC cell viability assay (AID 1918964; note: potency is the fitted concentration of half-maximal effect)
How it was run: as §1

[8] = Quantitative High-Throughput drug screen in 47 multiple myeloma cell lines against the NCATS MIPE library collection: INA6_PLB cell viability assay (AID 1918965; note: nearly all actives have a fitted effect of over 55% in size; note: potency is the fitted concentration of half-maximal effect)
How it was run: as §3

[9] = Quantitative High-Throughput drug screen in 47 multiple myeloma cell lines against the NCATS MIPE library collection: KMS12PE_JCRB cell viability assay (AID 1918972); note: nearly all actives have a fitted effect of over 30% in size; note: potency is the fitted concentration of half-maximal effect
How it was run: as §3

[10] = Quantitative High-Throughput drug screen in 47 multiple myeloma cell lines against the NCATS MIPE library collection: JIM3_ECACC cell viability assay (AID 1918963; note: nearly all actives have a fitted effect of over 35% in size; note: potency is the fitted concentration of half-maximal effect)
How it was run: as §3

[11] = Quantitative High-Throughput drug screen in 47 multiple myeloma cell lines against the NCATS MIPE library collection: JJN3_DSMZ cell viability assay (AID 1918966; note: nearly all actives have a fitted effect of over 50% in size; note: potency is the fitted concentration of half-maximal effect)
How it was run: as §1

[12] = Quantitative High-Throughput drug screen in 47 multiple myeloma cell lines against the NCATS MIPE library collection: H1112_PLB cell viability assay (AID 1918967; note: nearly all actives have a fitted effect of over 30% in size; note: potency is the fitted concentration of half-maximal effect)
How it was run: as §1

[13] = Quantitative High-Throughput drug screen in 47 multiple myeloma cell lines against the NCATS MIPE library collection: Karpas25_ECACC cell viability assay (AID 1918968; note: nearly all actives have a fitted effect of over 35% in size; note: potency is the fitted concentration of half-maximal effect)
How it was run: as §1

[14] = Quantitative High-Throughput drug screen in 47 multiple myeloma cell lines against the NCATS MIPE library collection: KMS27_JCRB cell viability assay (AID 1918970); note: nearly all actives have a fitted effect of over 30% in size; note: potency is the fitted concentration of half-maximal effect
How it was run: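 Myeloma cells (500 per well) were exposed to MIPE 4.0 compounds for 48 h at 37 °C, 5% CO2; viability was read as ATP luminescence with CellTiter-Glo, normalized to DMSO-only (100%) and media-only (0%) wells.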

[15] = Quantitative High-Throughput drug screen in 47 multiple myeloma cell lines against the NCATS MIPE library collection: KMS20_JCRB cell viability assay (AID 1918973); note: nearly all actives have a fitted effect of over 45% in size; note: potency is the fitted concentration of half-maximal effect
How it was run: as §1

[16] = Quantitative High-Throughput drug screen in 47 multiple myeloma cell lines against the NCATS MIPE library collection: KMS26_JCRB cell viability assay (AID 1918975); note: nearly all actives have a fitted effect of over 45% in size; note: potency is the fitted concentration of half-maximal effect
How it was run: (§4)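 Luminescent ATP measurement with CellTiter-Glo gives viability, scaled between DMSO-only wells (100%) and media-only wells (0%). Cells, 500 per well, faced library compounds for 48 hours at 37C.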

[17] = Quantitative High-Throughput drug screen in 47 multiple myeloma cell lines against the NCATS MIPE library collection: MMM1_PLB cell viability assay (AID 1918976); note: nearly all actives have a fitted effect of over 35% in size; note: potency is the fitted concentration of half-maximal effect
How it was run: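 500 cells/well per myeloma line exposed to pinned MIPE 4.0 compounds for 48 h at 37 °C, 5% CO2. Viability read as ATP by CellTiter-Glo luminescence, normalised to DMSO-only (100%) and media-only (0%) wells.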

[18] = Quantitative High-Throughput drug screen in 47 multiple myeloma cell lines against the NCATS MIPE library collection: KMS12BM_JCRB cell viability assay (AID 1918971); note: nearly all actives have a fitted effect of over 35% in size; note: potency is the fitted concentration of half-maximal effect
How it was run: as §4

[19] = Quantitative High-Throughput drug screen in 47 multiple myeloma cell lines against the NCATS MIPE library collection: KHM11_PLB cell viability assay (AID 1918962); note: nearly all actives have a fitted effect of over 35% in size; note: potency is the fitted concentration of half-maximal effect
How it was run: as §3

[20] = Quantitative High-Throughput drug screen in 47 multiple myeloma cell lines against the NCATS MIPE library collection: KMS21BM_JCRB cell viability assay (AID 1918974); conditions: ATP luminescence, 48 h; viability: at 45.8 µM (top of the series)
How it was run: as §1

NC1=NC(=O)N2CC12 (stereo not drawn)
inactive: Potency [2]
active: Potency [1] 13.2 µM | Potency [3] 18.7 µM | Potency [4] 9.35 µM | Potency [5] 11.8 µM | Potency [6] 1.66 µM | Potency [7] 13.2 µM | Potency [8] 18.7 µM | Potency [9] 10.5 µM

N=c1c2c(-c3ccccc3)c(-c3ccccc3)n(Cc3ccccc3)c2ncn1C1CCC(O)CC1 (stereo not drawn)
active: Potency [1] 0.526 µM | Potency [2] 14.8 µM | Potency [3] 8.33 µM | Potency [4] 9.35 µM | Potency [5] 0.662 µM | Potency [10] 0.743 µM | Potency [7] 0.833 µM | Potency [8] 0.209 µM | Potency [11] 18.7 µM | Potency [12] 6.62 µM | Potency [13] 4.18 µM | Potency [14] 3.72 µM | Potency [9] 2.64 µM | Potency [15] 2.64 µM | Potency [16] 26.4 µM | Potency [17] 18.7 µM

C[C@]12CC[C@@H]3[C@@H](CCC4=CC(=O)CC[C@@H]43)[C@@H]1CC[C@@H]2OC(=O)CCc1ccccc1
inactive: Potency [1] | Potency [4] | Potency [5] | Potency [10] | Potency [12]

CC(C)(C)[C@]1(O)C[C@@H]2OC(=O)C[C@@]23C(=O)O[C@@H]2OC(=O)[C@H](O)C213 (stereo partly drawn)
inactive: Potency [1] | Potency [2] | Potency [4] | Potency [5] | Potency [8] | Potency [12] | Potency [14]
active: Potency [7] 0.0332 µM

COc1ccc(C(=O)c2c(C)n(CCN3CCOCC3)c3cc(I)ccc23)cc1
active: Potency [1] 11.8 µM | Potency [2] 23.5 µM | Potency [4] 18.7 µM | Potency [5] 18.7 µM | Potency [10] 13.2 µM | Potency [7] 11.8 µM | Potency [8] 8.33 µM | Potency [12] 16.6 µM | Potency [14] 13.2 µM | Potency [18] 23.5 µM | Potency [9] 20.9 µM | Potency [15] 5.26 µM

CSCC[C@@H](NC(=O)[C@@H](Cc1ccccc1)NC(=O)CNC(=O)CNC(=O)[C@@H](N)Cc1ccc(O)cc1)C(=O)O
active: viability (% of DMSO) [6] 132%
inactive: Potency [1] | Potency [2] | Potency [5] | Potency [19] | Potency [10] | Potency [8] | Potency [12] | Potency [14] | Potency [9] | Potency [15] | Potency [16]

COC1=CC(C)=C[C@@H](C)[C@@H](O)[C@@H](C)CC(C)=CC=C[C@H](OC)[C@H]([C@@H](C)[C@@H](O)[C@H](C)[C@@]2(O)C[C@@H](O)[C@H](C)[C@@H](C(C)C)O2)OC1=O
active: Potency [1] 0.001 µM | Potency [4] 14.8 µM | Potency [5] 0.0093 µM | Potency [19] 0.001 µM | Potency [7] 0.001 µM | Potency [12] 1.66 µM | Potency [15] 0.001 µM | Potency [16] 0.0033 µM | Potency [17] 10.5 µM

CC(=Cc1csc(C)n1)[C@@H]1C[C@H]2O[C@@H]2CCC[C@H](C)[C@@H](O)[C@@H](C)C(=O)C(C)(C)[C@@H](O)CC(=O)O1
active: Potency [1] 0.001 µM | Potency [5] 0.001 µM | Potency [7] 0.001 µM | Potency [11] 0.264 µM
inactive: Potency [2] | Potency [10] | Potency [8] | Potency [12] | Potency [18] | Potency [16]

CCc1c(C(=O)C(N)=O)c2c(OCC(=O)O)cccc2n1Cc1ccccc1
inactive: Potency [1] | Potency [4] | Potency [5] | Potency [6] | Potency [7] | Potency [8] | Potency [11] | Potency [12] | Potency [13] | Potency [9] | Potency [15] | Potency [16]

C[C@@H]1[C@H](O)[C@@H](C)C=CC=CCCC=CC=CC=CC=C[C@H](O[C@H]2O[C@@H](C)[C@H](O)[C@@H](N)[C@@H]2O)CC2O[C@](O)(C[C@@H](O)[C@H](O)CC[C@@H](O)C[C@@H](O)C[C@@H](O)CC(=O)O[C@H]1C)C[C@H](O)[C@H]2C(=O)O
inactive: Potency [1] | Potency [2] | Potency [4] | Potency [5] | Potency [7] | Potency [11] | Potency [12] | Potency [14] | Potency [9] | Potency [16]

CCOC(=O)c1c(C(C#N)=CN)c2ccc(Cl)c(Cl)c2n1C
inactive: Potency [1] | Potency [2] | Potency [4] | Potency [19] | Potency [12] | Potency [14] | Potency [9]

CCOC(=O)Nc1ccc(NCc2ccc(F)cc2)cc1N
active: Potency [5] 6.62 µM | Potency [12] 10.5 µM | Potency [9] 3.32 µM
inactive: Potency [1] | Potency [2] | Potency [6] | Potency [10] | Potency [20] | Potency [16] | Potency [17]

CN(C)NC(=O)CCC(=O)O
inactive: Potency [1] | Potency [3] | Potency [4] | Potency [5] | Potency [7] | Potency [12] | Potency [14] | Potency [9] | Potency [16] | Potency [17]

CC1(N2CCC(n3c([C@@H]4CCCNC4)nc4ccccc43)CC2)CCCCCCC1
active: Potency [1] 26.4 µM | Potency [4] 9.35 µM | Potency [5] 16.6 µM | Potency [19] 6.62 µM | Potency [8] 14.8 µM | Potency [13] 18.7 µM | Potency [9] 7.43 µM

C[C@]12CC[C@H]3[C@@H](CCC4=CC(=O)CC[C@@]43C)[C@H]1CC[C@H]2O
inactive: Potency [1] | Potency [2] | Potency [4] | Potency [19] | Potency [10] | Potency [7] | Potency [8] | Potency [12] | Potency [13] | Potency [14] | Potency [15]
